According to publication PMC10726135, “HNF4α isoforms regulate the circadian balance between carbohydrate and lipid metabolism in the liver”:
Over roughly 18,000 sequences, “log2 normalized intensity” has its median near 0.39; the highest 2% begin near 6.6. The list comes from a sample in which the highest values are over-represented; it also holds similar and randomly drawn sequences.

These sequences were tested against T1, HNF4alpha2 (COS-7 nuclear extract) (Homo sapiens, UniProt P41235 1-474) (assay: protein-binding microarray; COS-7 nuclear extract on double-stranded Agilent 4x180k PBM; binding buffer, salt, pH and temperature not given in the material; high values mean tight binding). Conditions: chain copies: 2; label: 3' end of strand 1 on the slide; dsDNA, one strand shown.
T1 sequence: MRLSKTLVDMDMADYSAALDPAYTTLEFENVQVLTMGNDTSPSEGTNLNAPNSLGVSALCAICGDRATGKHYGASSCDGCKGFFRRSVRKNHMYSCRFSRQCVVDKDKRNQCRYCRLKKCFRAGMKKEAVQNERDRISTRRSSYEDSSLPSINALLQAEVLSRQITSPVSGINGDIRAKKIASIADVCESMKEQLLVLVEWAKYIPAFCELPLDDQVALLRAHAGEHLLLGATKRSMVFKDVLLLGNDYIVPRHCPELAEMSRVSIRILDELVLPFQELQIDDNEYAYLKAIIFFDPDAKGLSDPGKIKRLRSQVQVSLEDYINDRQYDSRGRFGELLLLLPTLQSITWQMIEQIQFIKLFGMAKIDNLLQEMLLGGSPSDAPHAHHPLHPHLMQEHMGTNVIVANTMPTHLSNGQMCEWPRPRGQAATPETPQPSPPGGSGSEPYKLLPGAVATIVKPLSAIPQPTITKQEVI
How it was run: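 A custom Agilent SurePrint G3 4x180k array, spotted in quadruplicate with ~44,000 test sequences as ~60-nt oligonucleotides made double-stranded, was incubated with nuclear extracts. The extracts came from COS-7 cells transiently transfected by CaPO4 with a human HNF4α isoform expression vector. Bound HNF4α was imaged on an Agilent G2565CA scanner at 2-µm resolution, and the binding signal was taken as Agilent software's background-corrected, normalized gProcessedSignal.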
“AGGGTGTTGTGGAATGTGCTTGGACCTGCTGCCTAGGGAGATTAGAGTATCGGTCGA” showed a binding signal of 1.99 log2 normalized intensity. For “TGTCTTCTGACCTTTGGCAATATCTCCCAGGCCTAGGGAGATTAGAGTATCGGTCGA”, the binding signal was 3.48 log2 normalized intensity. Sequence “TCAAATATTTGGATAATGTGCCCTTTGTACGCCTAGGGAGATTAGAGTATCGGTCGA” has a binding signal of 6.6 log2 normalized intensity. Work on “ATTAGAGAACATGTACTTTGTACTGCTTATGCCTAGGGAGATTAGAGTATCGGTCGA” yielded a binding signal of 4.15 log2 normalized intensity. In the case of “AGACATCGACCTTTGTGGGCTTCAGACATTGCCTAGGGAGATTAGAGTATCGGTCGA”, the binding signal is reported as 1.71 log2 normalized intensity. “AAGATGGGCATTAGGTGGACAGGGGTGTGTGCCTAGGGAGATTAGAGTATCGGTCGA” gave a binding signal of 1.78 log2 normalized intensity. With “TTACATGCCTTATCTGGTTCAAAGGTCATTGCCTAGGGAGATTAGAGTATCGGTCGA” the binding signal was 7.65 log2 normalized intensity. With “CTGGGATGAGATACCCATTCACATGACCTTGCCTAGGGAGATTAGAGTATCGGTCGA” the binding signal was 3.29 log2 normalized intensity. “CTGGCATCTGGTCAGGGGTCAAGAAGCTCTGCCTAGGGAGATTAGAGTATCGGTCGA” was tested, and the binding signal was 2.21 log2 normalized intensity. Sequence “ACTGAATGTGACCTTTTGGACCACAGAGTGGCCTAGGGAGATTAGAGTATCGGTCGA” has a binding signal of 5.39 log2 normalized intensity. Work on “CCTAAAATTGACCTTTGATCACTCATGGGCGCCTAGGGAGATTAGAGTATCGGTCGA” yielded a binding signal of 8.21 log2 normalized intensity. Work on “TCAGTTTGGCTCTTATGTCCCTCCTGACCTGCCTAGGGAGATTAGAGTATCGGTCGA” yielded a binding signal of 3.25 log2 normalized intensity. With “CTGTCACACTTGCCCTTTGCCCTCACTGGTGCCTAGGGAGATTAGAGTATCGGTCGA” the binding signal was 7.1 log2 normalized intensity. Sequence “GCCTGCCCCTCTGACCTCTCCTCCTACCTTGCCTAGGGAGATTAGAGTATCGGTCGA” has a binding signal of 3.24 log2 normalized intensity. Work on “TGAATTCTGCAGCAGATGGCCAGCCTTTGGGCCTAGGGAGATTAGAGTATCGGTCGA” yielded a binding signal of -0.936 log2 normalized intensity. “CCTTTGGACTGTCCTTTGCTAGATTCTTTCGCCTAGGGAGATTAGAGTATCGGTCGA” gave a binding signal of 2.01 log2 normalized intensity. “CATGCTCTTGGAATGTTGAACCTTTCTTTGGCCTAGGGAGATTAGAGTATCGGTCGA” gave a binding signal of 2.64 log2 normalized intensity. “CAGGGAGCCCTTATATCCACATGGGTCCAAGCCTAGGGAGATTAGAGTATCGGTCGA” gave a binding signal of 2.29 log2 normalized intensity. “TTGTATGTCCAAGGGTCACTCGACATTCATGCCTAGGGAGATTAGAGTATCGGTCGA” gave a binding signal of 3.02 log2 normalized intensity. “GGCAGATATGAAAGAGCCATGGACTGCTGAGCCTAGGGAGATTAGAGTATCGGTCGA” was tested, and the binding signal was -0.302 log2 normalized intensity. For “AGTCATGTCTTCATGCTTTCAGCCTCTCTGGCCTAGGGAGATTAGAGTATCGGTCGA”, the binding signal was 0.358 log2 normalized intensity. “CTTTGGAACCTGCCCTCTGTCCCATGGTGTGCCTAGGGAGATTAGAGTATCGGTCGA” was tested, and the binding signal was 2.48 log2 normalized intensity. For “TCCAAAAGGGCAGCAGTAACCCCCCAGGAGGCCTAGGGAGATTAGAGTATCGGTCGA”, the binding signal was 3.7 log2 normalized intensity. “TAAAACTGCAGATTGACTCAGGCATTCTGAGCCTAGGGAGATTAGAGTATCGGTCGA” gave a binding signal of -0.529 log2 normalized intensity. With “TATGGATAGGCACATATTGGATCTCTGGTAGCCTAGGGAGATTAGAGTATCGGTCGA” the binding signal was 0.865 log2 normalized intensity. “ACACAGGACTTGATCCAGGGCAAAGGTCATGCCTAGGGAGATTAGAGTATCGGTCGA” showed a binding signal of 7.38 log2 normalized intensity. For “CTAATGGAGAGGATGGGGACAAAGGTCAAGGCCTAGGGAGATTAGAGTATCGGTCGA”, the binding signal was 7.24 log2 normalized intensity. Sequence “ACTTTGAGGTGTTCTCTGGGGTTAGCCAAAGCCTAGGGAGATTAGAGTATCGGTCGA” has a binding signal of 1.59 log2 normalized intensity. “AACTTTGTTTGAGTTCCAAAGTCCATGTTCGCCTAGGGAGATTAGAGTATCGGTCGA” gave a binding signal of 6.61 log2 normalized intensity. For “AAGACTTTGGACTTTGGACCTGAGGCTTTTGCCTAGGGAGATTAGAGTATCGGTCGA”, the binding signal was 9.84 log2 normalized intensity. Work on “GCTATCTTATCTTTGACCTTACCAGCCCACGCCTAGGGAGATTAGAGTATCGGTCGA” yielded a binding signal of 2.3 log2 normalized intensity. For “AGAGGGGGTTTGTTTTTTGCCCTTTGTACCGCCTAGGGAGATTAGAGTATCGGTCGA”, the binding signal was 8.01 log2 normalized intensity. Sequence “CAAAGCCCCTTTCCACTCTACCGTCCTCCCGCCTAGGGAGATTAGAGTATCGGTCGA” has a binding signal of 1.91 log2 normalized intensity. For “GGGTGGGGTGCTGCCTTTCCTGTGACTTTTGCCTAGGGAGATTAGAGTATCGGTCGA”, the binding signal was 1.74 log2 normalized intensity. With “ATCTAGGTGAGGGATGAGGACTTTGATCAGGCCTAGGGAGATTAGAGTATCGGTCGA” the binding signal was 6.01 log2 normalized intensity. “CCTTTACCCTGACCTGTCAAGCAATGATCTGCCTAGGGAGATTAGAGTATCGGTCGA” gave a binding signal of 1.25 log2 normalized intensity. In the case of “CCCAAGATGGATTGGGTCCACACATTCCTAGCCTAGGGAGATTAGAGTATCGGTCGA”, the binding signal is reported as -0.811 log2 normalized intensity. Work on “TGTCACACACAGACTTGGGTTCAAAGAGCAGCCTAGGGAGATTAGAGTATCGGTCGA” yielded a binding signal of 3.94 log2 normalized intensity. “GACAAAGGTCATTCATGTGCAGGTTGGAATGCCTAGGGAGATTAGAGTATCGGTCGA” showed a binding signal of 2.77 log2 normalized intensity. “AGCTGACGCCCCACCCCCTCCACCCCTGCCGCCTAGGGAGATTAGAGTATCGGTCGA” was tested, and the binding signal was 6.82 log2 normalized intensity. “GGGGAGGTCAACCAGGGAAATTACCCTCTAGCCTAGGGAGATTAGAGTATCGGTCGA” was tested, and the binding signal was -0.241 log2 normalized intensity. “CGCCGGGCGCCGCTCTGAGTGACCTTTCACGCCTAGGGAGATTAGAGTATCGGTCGA” was tested, and the binding signal was 4.57 log2 normalized intensity.
